Screens: PubChem BioAssay, National Center for Advancing Translational Sciences (NCATS)
TDP-43 yeast inh = inhibitors of TDP-43 toxicity in yeast | TDP-43 expressing yeast growth rescue, BacTiter-Glo, 24 h | Potency, µM (doses to about 46.1 µM), for the others: top-dose growth rescue (activation), hits mostly activators | hit rate 1.8% among 410,000; note: % of control where 0% means no effect; nearly all actives have a fitted effect of over 50% in size
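Yeast expressing TDP-43 (pregrown in raffinose, seeded at OD600=0.02 in galactose medium) exposed to compounds 24 hr at 30 deg C. Growth read by BacTiter-Glo luminescence; rescue of toxicity appears as increased signal.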
Abeta rescue = A-beta toxicity reversal in yeast; hit rate 0.063% among 410,000; Potency, µM (highest dose often 46.1 µM), most hits filed as activators; yeast expressing A-beta42, growth rescue, OD600, 48 h; response scale: 0% DMSO, 100% iron-clioquinol control; note: nearly all actives have a fitted effect of over 55% in size
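Growth rescue measured by 600 nm absorbance after 48 h yeast culture at 30 C with compound. Values normalized between DMSO and an equimolar ferric chloride plus clioquinol control.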
FUS yeast rescue = rescues growth of FUS-expressing yeast | S. cerevisiae FUS-expressing, growth rescue, OD600, 24 h | Potency, µM (doses to about 76.6 µM), usual class: activators | hit rate 0.24% among 390,000;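 note: plate controls were DMSO vehicle for no effect and reference control for full effect; nearly all actives have a fitted effect of over 55% in size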
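Compound concentration series was pinned onto galactose-induced FUS-expressing yeast seeded at OD 0.005. Plates sat 24hr at 30C; absorbance at 600 nm gave growth. DMSO served as background control.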
aSyn rescue = inhibitors of alpha-synuclein toxicity in yeast | AID 652106 | Yeast expressing alpha-synuclein, growth rescue, BacTiter-Glo, 24 h | hit rate 0.14% among 370,000 | Potency, µM (top dose mostly 46.1 µM), inactives show top-dose growth rescue (activation), usual class: activators; note: % of control where 0% means no effect; nearly all actives have a fitted effect of over 65% in size
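Readout is rescue of growth in alpha-synuclein-expressing yeast, so inhibitors of toxicity appear as activators. Growth after 24 hr at 30 deg C in galactose medium is quantified by luminescence.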
Numbers without * were called inactive; i = inactive; u = inconclusive; x = not tested or not shown; [ ] = remark or other dose. This is a sample that favours compounds with a hit; in the whole collection about 2.1% have one here. Calls come from the whole dose curve; as a rule, active = well fitted curve in the direction sought with a large enough effect; inconclusive = small, poorly fitted or top-dose-only effect, or another doubt; inactive = no such curve, though single readings can be large; an effect the other way counts as inactive or inconclusive. Potency is the fitted concentration of half-maximal effect.

SMILES	TDP-43 yeast inh	Abeta rescue	FUS yeast rescue	aSyn rescue
COc1cccc(C(=O)NCCc2sc(-c3cccc(C)c3)nc2C)c1	25.1µM*	i	u	-8.2%
Cc1cccc(NC(=O)c2cc(-c3cc(C)ccc3O)n[nH]2)c1	-1.1%	i	i	-4.3%
Cn1nc(C(C)(C)C)cc1NC(=O)C1(C)CCN1C(=O)C1(c2ccccc2)CCCC1 (stereo not given)	35.5µM*	i	i	14.1%
COC(=O)[C@]12C[C@H](CC(=O)N3CCN(C(=O)c4ccco4)CC3)C(=O)N(CCc3ccc(OC)c(OC)c3)C1=C[C@H](C(C)C)O[C@@H]2C1CC1	x	x	i	x
O=C1C=C(c2ccc3c(c2)OCO3)C[C@@H](c2ccc3c(c2)OCO3)C1	7.6%	i	i	1.5%
O=C(NCc1ccccc1Br)c1cnc2sc(N3CCCCCC3)nn2c1=O	14.2%	i	i	x
Cc1ccccc1NC(=S)NCc1ccc(F)cc1	15.8%	u	i	18.4%
CCc1cc(C(=O)Cc2ccc(F)cc2)c(O)cc1O	12.6µM*	i	i	8.3%
CC1=CC(C)(C)NC(=S)N1C(C)c1ccccc1 (stereo not given)	14.7%	10µM*	i	-7.1%
Cc1cc(C)c(OCC(=O)Nc2cccc(-c3nc4ncccc4o3)c2)c(Br)c1	23.6%	i	i	x
COc1ccc(C2CC(=O)N(C)c3ccccc3S2)cc1 (stereo not given)	12.6µM*	i	i	17.6%
COc1ccc2c(c1)c(=O)c(S(=O)(=O)c1ccc(C)c(C)c1)cn2CC(=O)Nc1ccccc1	6.7%	i	12.6µM*	x
Cc1ccc(-n2nnnc2C(Cl)c2nnnn2-c2ccc(C)cc2)cc1	3.55µM*	i	i	-46.6%
Cc1cc(C)cc(NC(=O)Cn2c(=O)n(C(C)C)c(=O)c3oc4ccccc4c32)c1	12.2%	i	i	x
N#Cc1nc(-c2ccc(OCc3ccccc3Cl)cc2)oc1N1CCCCCC1	x	x	x	5.8%
CC1=C(C(=O)OC2CCCCCC2)C(c2c(F)cccc2Cl)CC(=O)N1 (stereo not given)	11.2µM*	i	i	x
O=C(C1CCN(S(=O)(=O)Cc2ccccc2)CC1)N1CCN(c2ccc(F)cc2)CC1	22.4µM*	i	i	x
O=C(CSc1nnc(-c2ccc(Cl)cc2)n1-c1ccccc1)NN=Cc1c[nH]c2ccccc12	x	x	i	x
COc1ccc(/C=C/C(=O)N2CCC(c3nc4ccccc4o3)CC2)cc1OC	15.8µM*	i	u	x
C=CCC[C@H](Cc1ccc(F)cc1)C(=O)OC[C@@H](C)NC(=O)[C@@H](CC=C)CC(=O)N[C@H](CO)Cc1ccccc1	-1.6%	i	25.1µM*	-2.5%
O=C(N/N=C/c1ccccc1C(=O)O)c1ccccc1Br	-4.2%	i	i	0.7%
Cc1ccccc1CNC(=O)c1cc2ccccc2o1	u	i	i	0.4%
Cc1ccc(Cn2ccnc2SCC(=O)Nc2nc3ccccc3s2)cc1	22.4µM*	i	u	x
COc1ccc(Nc2nc(-c3sc(C)nc3C)cs2)c(OC)c1	15.8µM*	i	i	-13.7%
O=C(CSc1nnc(-c2ccncc2)n1-c1ccccc1)Nc1cccc2ccccc12	x	x	i	x
SMILES	TDP-43 yeast inh	Abeta rescue	FUS yeast rescue	aSyn rescue
CCn1c2ccccc2c2cc(/C=N/n3cn[nH]c3=S)ccc21	15.8µM*	i	i	16.7%
CCCCCCCCN1C(=O)[C@@H](CC(=O)NCc2ccccc2)C[C@@]2(C(=O)OC)C1=C[C@H](COCc1ccccc1)O[C@@H]2C	x	x	i	x
O=C(C[n+]1cccc(Cl)c1)c1ccc(O)c(O)c1	x	x	x	7.1%
Cc1ccc(S(=O)(=O)NCCc2csc(-c3cccc(F)c3)n2)cc1	17.8µM*	i	i	x
NC(=O)[C@@H]1CC2(CC(c3cccc(NC(=O)COc4ccc(Cl)cc4)c3)=NO2)CN1C(=O)COc1ccc(Cl)cc1 (stereo not given in full)	-22.3%	i	17.8µM*	1.2%
O=C1CCC[C@H]2Cc3nc4ccccc4cc3C[C@]23CCCN13	x	x	i	x
CC(=O)/C(=C/c1ccccc1)C(=O)Nc1ccccc1C	2.51µM*	i	i	u
CC(=O)c1cc(-c2ccc(-c3ccccc3)c(F)c2)c(=O)n2c1CCC2	x	x	i	x
COC(=O)[C@]12CCCCC=C1N(Cc1ccc(OC)cc1)C(=O)[C@@H]2CC(=O)NCCC(C)C	x	x	i	x
CC(=O)N(Cc1cccnc1)c1nc2c(C)cccc2s1	u	i	i	x
O=C(NCC(c1ccccc1)c1ccccc1)[C@H](Cc1ccccc1)NC1(C(=O)NC2CCCCC2)CCOCC1	x	x	i	x
CC(=O)c1cccc(NC(=O)c2ccc3nc(C(C)C)oc3c2)c1	0.0%	i	i	x
CCOC(=O)c1ccccc1OC(=O)CS(=O)c1ccccc1[N+](=O)[O-] (stereo not given)	-16.2%[9.22 µM]	i	i	2.9%
COc1cc(C)c(S(=O)(=O)NCc2ccc3c(c2)OCO3)cc1C	15.8µM*	i	i	u
Fc1ccc(Nc2nc(SCc3ccccc3F)nc3ccccc23)cc1	-91.6%	i	i	x
Cc1occc1C(=O)N/N=C/C(Br)=C/c1ccccc1	14.1µM*	i	i	-14.1%
CNc1cncc(-c2ccc(OC)c(OC)c2)n1	-46.9%	i	i	7.94µM*
CCCCN(CC)C(=O)c1nn(C)c2c1CSc1ccccc1-2	u	i	i	x
Cc1ccccc1NC(=O)OC1CCC12CCC(c1ccccc1)CC2 (stereo not given)	x	x	i	x
O=C(/C=C/C(Cl)(Cl)Cl)Nc1ccc(Cl)cc1	u	i	x	-24.8%
O=C(CCCn1c(=O)c2cccn2c2ccccc21)NCCc1ccc(Cl)cc1	25.1µM*	u	i	x
Cc1cccc(C(=O)O/N=C(\c2ccccc2)c2cccnc2)c1	12.6µM*	i	i	9.4%
Cc1cc(C)cc(C(=O)OCCCN(C)C2CN(Cc3cn(Cc4ccc([N+](=O)[O-])cc4)nn3)S(=O)(=O)C2)c1 (stereo not given)	x	x	i	x
O=C(/C=C\c1ccccc1)Nc1ccc(NC(=O)c2ccco2)cc1	35.5µM*	i	i	6.6%
CCOc1ccc(CNC(=O)CCn2c(=O)c3cccn3c3ccc(F)cc32)cc1	11.5%	i	i	x
SMILES	TDP-43 yeast inh	Abeta rescue	FUS yeast rescue	aSyn rescue
CCOc1ccc(NC(=O)CN(c2ccccc2OCC)S(=O)(=O)c2ccccc2)cc1	0.0%	i	i	x
N#C/C(=C(/O)COC(=O)Cc1c[nH]c2ccccc12)c1nc2ccccc2[nH]1	-0.1%	u	35.5µM*	-0.5%
C=C(C)COc1ccc(-c2ncncc2-c2ccc(Br)cc2)c(O)c1	8.1%	i	i	-10.5%
O=S(=O)(/N=C(/NS(=O)(=O)c1ccccc1)c1ccccc1)c1ccccc1	11.5%	i	i	1.6%
Cc1cc(C)n(-c2ccc(C(=O)N3CCc4ccccc43)cc2)n1	11.2µM*	i	i	-3.2%
CCOC(=O)[C@]12CCCC3=C1N(CCC3)C(=O)[C@@H](CC(=O)N1CCCCC1)C2	x	x	i	x
Cc1ccc(-c2ccc(CN3C(C)C(=O)N(Cc4cn(Cc5ccco5)nn4)CCS3(=O)=O)cc2)cc1 (stereo not given)	u	i	u	u
CC1Oc2ccccc2C(=O)N(CC(=O)c2ccc3c(c2)OCCO3)C1=O (stereo not given)	17.8µM*	i	i	24.9%
O=S(=O)(NCCc1csc2nc(-c3ccccc3)nn12)c1cc(F)ccc1F	22.4µM*	u	i	x
O=C(Nc1cccc(C(F)(F)F)c1)C1Cc2c(-c3ccccc3)ccnc2O1 (stereo not given)	35.5µM*	u	i	u
COc1ccc(C(=O)Nc2ccccc2N2CCCCC2)cc1[N+](=O)[O-]	17.8µM*	i	i	-2.7%
O=C(Nc1ccc2c(c1)Cc1ccccc1-2)NC1CCCCN(Cc2ccc(Cl)cc2)C1=O (stereo not given)	x	x	i	x
